This is part of a sample that, as a whole, favours compounds with a hit. Of some 79,000 tested, about 15% had one in any assay. Calls of active or inactive are those of the source. Cut-off read from the data, not from the text of the source: active = growth inhibition above about 70%; inactive = the rest.
Experiments:
[1] = NCI Yeast Anticancer Drug Screen. Data for the wt1 strain (AID 149);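 note: 0% = growth of vehicle-treated wt1 cultures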; details: S. cerevisiae wt1 strain (SPY 50644) growth inhibition, hits give high values
Summary of the method: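 Yeast wt1 strain exposed to compounds; growth inhibition measured relative to vehicle-treated controls.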

[2] = NCI Yeast Anticancer Drug Screen. Data for the rad50EPP+ strain (AID 151);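 note: 0% = growth of vehicle-treated control cultures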; details: S. cerevisiae rad50 mutant strain, hits give high values
Summary of the method: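 rad50EPP+ yeast treated with test compounds. Readout: growth vs vehicle control.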

[3] = NCI Yeast Anticancer Drug Screen. Data for the rad50 strain (AID 155);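 note: 0% = growth of vehicle-only cultures of the same strain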; details: S. cerevisiae rad50 strain growth inhibition, hits give high values
Summary of the method: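 Yeast carrying a defined DNA repair defect were exposed to test compounds, and growth was compared with vehicle-treated controls to give percent inhibition.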

[4] = NCI Yeast Anticancer Drug Screen. Data for the mec2-1 strain (AID 157); details: S. cerevisiae mec2-1 strain, hits give high values
Summary of the method: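 Growth inhibition is read against vehicle-treated controls after compound exposure of the mec2-1 yeast strain, which is defective in DNA damage repair or cell cycle control.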

[5] = NCI Yeast Anticancer Drug Screen. Data for the rad14 strain (AID 159);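 note: 0% = growth of vehicle-treated control cultures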; details: S. cerevisiae rad14 strain growth inhibition, hits give high values
Summary of the method: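 Yeast cells carrying a defined DNA-repair defect were exposed to compounds, and growth inhibition was calculated relative to vehicle-treated control cultures.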

[6] = NCI Yeast Anticancer Drug Screen. Data for the sgs1 mgt1 strain (AID 161);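 note: 0% = growth of cultures given vehicle only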; details: S. cerevisiae sgs1 mgt1 strain, hits give high values
Summary of the method: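 Growth of a repair-deficient yeast mutant was monitored after compound treatment and expressed as inhibition relative to vehicle-treated cultures.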

[7] = NCI Yeast Anticancer Drug Screen. Data for the CLN2oe strain (AID 163);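 note: 0% = growth of vehicle-only control cultures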; details: S. cerevisiae CLN2oe strain, hits give high values
Summary of the method: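 Compound-treated yeast; growth vs vehicle ctrl = % inhibition. Genetically altered strain (cell-cycle control).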

[8] = NCI Yeast Anticancer Drug Screen. Data for the cln2 rad14 strain (AID 165);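 note: 0% = growth equal to vehicle treated cultures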; details: S. cerevisiae cln2 rad14 strain, hits give high values
Summary of the method: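 Growth inhibition, relative to vehicle-treated controls, is the read-out. The test organism is a yeast strain with defined genetic alterations, cln2 rad14.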

[9] = NCI Yeast Anticancer Drug Screen. Data for the bub3 strain (AID 167); details: S. cerevisiae bub3 mutant strain, hits give high values
Summary of the method: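 Compounds were applied to a genetically altered yeast strain carrying a cell-cycle control defect. Growth inhibition was scored against vehicle-treated controls.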

[10] = NCI Yeast Anticancer Drug Screen. Data for the wt2 strain (AID 169);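 note: 0% = growth of vehicle-treated yeast cultures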; details: S. cerevisiae wt2 strain growth inhibition, hits give high values
Summary of the method: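 Compound exposure of yeast; growth compared with vehicle controls; inhibition reported.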

[11] = NCI Yeast Anticancer Drug Screen. Data for the mlh1 strain (AID 171);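 note: 0% = growth of vehicle-treated control cultures of the same strain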; details: S. cerevisiae mlh1 strain growth inhibition, hits give high values
Summary of the method: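 Compounds are applied to a genetically altered yeast strain, and its growth is compared with that of vehicle-treated cultures to give percent inhibition.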

[12] = NCI Yeast Anticancer Drug Screen. Data for the sgs1 strain (AID 173);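 note: 0% = growth of vehicle-only control cultures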; details: S. cerevisiae sgs1 mutant, hits give high values
Summary of the method: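 Compounds applied to genetically altered yeast; growth compared with vehicle-treated cultures to give % inhibition.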

[13] = NCI Yeast Anticancer Drug Screen. Data for the mlh1 rad18 strain (AID 175); details: S. cerevisiae mlh1 rad18 strain growth inhibition, hits give high values
Summary of the method: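 Cells of a genetically altered yeast strain, deficient in DNA damage repair, were treated with compound. Their growth was then compared with that of vehicle-treated cultures to give inhibition.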

[14] = NCI Yeast Anticancer Drug Screen. Data for the rad18 strain (AID 177); details: S. cerevisiae rad18 mutant growth inhibition, hits give high values
Summary of the method: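 Compounds are applied to a repair-deficient yeast strain, and growth is compared with that of vehicle-treated cultures to give percent inhibition.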

[15] = NCI Yeast Anticancer Drug Screen. Data for the rad52 strain (AID 147);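 note: 0% = growth of vehicle-treated control cultures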; details: S. cerevisiae rad52 mutant growth inhibition, hits give high values
Summary of the method: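 DNA repair-defective yeast; compound exposure; growth scored against vehicle controls.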

[16] = at 5.0 µM (retest, dose inferred, filed as 0.5)
[17] = at 50.0 µM (retest, dose inferred, filed as 5.0)

Measured: growth inhibition

CC(C)(C)[OH+][O-].[O-]c1ccc(Cl)cc1C=Nc1ccc(Cl)cc1[O-].[O]=[V]
active: [3]; at 50.0 µM 93.8% | [3]; at 100.0 µM 83% | [4]; at 50.0 µM 94.5% | [6]; at 50.0 µM 91.5% | [8]; at 50.0 µM 90.5% | [9]; at 50.0 µM 92.7% | [9]; at 100.0 µM 76% | [13]; at 50.0 µM 95.2% | [14]; at 100.0 µM 78%
inactive: [1]; at 1.2 µM 12% | [1]; at 3.7 µM 11% | [1]; at 11.0 µM 15% | [1]; at 33.0 µM 19% | [1]; at 100.0 µM 29% | [2]; at 1.2 µM 0% | [2]; at 3.7 µM 10% | [2]; at 11.0 µM 26% | [2]; at 33.0 µM 43% | [2]; at 100.0 µM 60% | [3]; at 1.2 µM -3% | [3]; at 3.7 µM 34% | [3]; [16] 19% | [3]; at 11.0 µM 44% | [3]; at 33.0 µM 46% | [3]; [17] 17% | [4]; at 1.2 µM 10% | [4]; at 3.7 µM 17% | [4]; [16] 24% | [4]; at 11.0 µM 13% | [4]; at 33.0 µM 31% | [4]; [17] 9% | [4]; at 100.0 µM 56% | [5]; at 1.2 µM 4% | [5]; at 3.7 µM 9% | [5]; at 11.0 µM 12% | [5]; at 33.0 µM 26% | [5]; at 100.0 µM 54% | [6]; [16] 20% | [6]; [17] 40% | [7]; at 1.2 µM -3% | [7]; at 3.7 µM -3% | [7]; at 11.0 µM 0% | [7]; at 33.0 µM 11% | [7]; at 100.0 µM 26% | [8]; [16] 6% | [8]; [17] 3% | [9]; at 1.2 µM 19% | [9]; at 3.7 µM 30% | [9]; [16] 41% | [9]; at 11.0 µM 45% | [9]; at 33.0 µM 58% | [9]; [17] 16% | [10]; at 1.2 µM 14% | [10]; at 3.7 µM 24% | [10]; at 11.0 µM 13% | [10]; at 33.0 µM 20% | [10]; at 100.0 µM 30% | [11]; at 1.2 µM 8% | [11]; at 3.7 µM 10% | [11]; at 11.0 µM 9% | [11]; at 33.0 µM 15% | [11]; at 100.0 µM 38% | [12]; at 1.2 µM 12% | [12]; at 3.7 µM 16% | [12]; at 11.0 µM 23% | [12]; at 33.0 µM 33% | [12]; at 100.0 µM 53% | [13]; [16] 24% | [13]; [17] 12% | [14]; at 1.2 µM 4% | [14]; at 3.7 µM 19% | [14]; at 11.0 µM 24% | [14]; at 33.0 µM 47%

CC(=O)N1C(=O)/C(=C\C(=O)c2ccc(Cl)cc2)c2ccccc21
inactive: [15]; at 1.2 µM 8% | [15]; at 3.7 µM 34% | [15]; at 11.0 µM 59% | [2]; at 1.2 µM -2% | [2]; at 3.7 µM 12% | [2]; at 11.0 µM 22% | [2]; at 33.0 µM 47% | [3]; at 1.2 µM 11% | [3]; at 3.7 µM 0% | [3]; [16] 44% | [3]; at 11.0 µM 51% | [4]; at 1.2 µM -3% | [4]; at 3.7 µM -8% | [4]; [16] 45% | [4]; at 11.0 µM 17% | [5]; at 1.2 µM -16% | [5]; at 3.7 µM -10% | [5]; at 11.0 µM 8% | [6]; [16] 41% | [7]; at 1.2 µM -38% | [7]; at 3.7 µM -14% | [7]; at 11.0 µM 2% | [7]; at 33.0 µM 66% | [8]; [16] 14% | [9]; at 1.2 µM 2% | [9]; at 3.7 µM -23% | [9]; [16] 13% | [9]; at 11.0 µM -15% | [10]; at 1.2 µM 25% | [10]; at 3.7 µM 52% | [12]; at 1.2 µM -15% | [12]; at 3.7 µM 17% | [12]; at 11.0 µM 49% | [14]; at 1.2 µM 14% | [14]; at 3.7 µM 32% | [14]; at 11.0 µM 66%
active: [15]; at 33.0 µM 93% | [15]; at 100.0 µM 94% | [2]; at 100.0 µM 72% | [3]; at 33.0 µM 90% | [3]; [17] 96% | [3]; at 50.0 µM 76% | [3]; at 100.0 µM 92% | [4]; at 33.0 µM 81% | [4]; [17] 98% | [4]; at 50.0 µM 87.4% | [4]; at 100.0 µM 91% | [5]; at 33.0 µM 71% | [5]; at 100.0 µM 92% | [6]; [17] 96% | [6]; at 50.0 µM 86.3% | [7]; at 100.0 µM 90% | [8]; [17] 91% | [8]; at 50.0 µM 77.2% | [9]; at 33.0 µM 81% | [9]; [17] 96% | [9]; at 50.0 µM 85.8% | [9]; at 100.0 µM 92% | [10]; at 11.0 µM 93% | [10]; at 33.0 µM 97% | [10]; at 100.0 µM 93% | [12]; at 33.0 µM 87% | [12]; at 100.0 µM 92% | [13]; [16] 80% | [13]; [17] 97% | [13]; at 50.0 µM 80.7% | [14]; at 33.0 µM 92% | [14]; at 100.0 µM 92%

O=[N+]([O-])c1cccc2nc3ccccc3c(NCCc3cccc[n+]3[O-])c12
active: [1]; at 100.0 µM 70% | [2]; at 11.0 µM 72% | [2]; at 33.0 µM 82% | [2]; at 100.0 µM 90% | [3]; [16] 70% | [3]; at 33.0 µM 88% | [3]; [17] 96% | [3]; at 50.0 µM 87.5% | [3]; at 100.0 µM 94% | [4]; at 33.0 µM 95% | [4]; [17] 98% | [4]; at 50.0 µM 83.2% | [4]; at 100.0 µM 98% | [5]; at 11.0 µM 89% | [5]; at 33.0 µM 97% | [5]; at 100.0 µM 99% | [6]; [16] 91% | [6]; [17] 97% | [6]; at 50.0 µM 91.8% | [7]; at 100.0 µM 86% | [9]; [17] 83% | [10]; at 100.0 µM 79% | [11]; at 100.0 µM 89% | [12]; at 3.7 µM 75% | [12]; at 11.0 µM 89%
inactive: [1]; at 1.2 µM 0% | [1]; at 3.7 µM 1% | [1]; at 11.0 µM 11% | [1]; at 33.0 µM 27% | [2]; at 1.2 µM 21% | [2]; at 3.7 µM 43% | [3]; at 1.2 µM 10% | [3]; at 3.7 µM 30% | [3]; at 11.0 µM 68% | [4]; at 1.2 µM 2% | [4]; at 3.7 µM 18% | [4]; [16] 25% | [4]; at 11.0 µM 62% | [5]; at 1.2 µM 12% | [5]; at 3.7 µM 37% | [7]; at 1.2 µM -11% | [7]; at 3.7 µM -12% | [7]; at 11.0 µM 6% | [7]; at 33.0 µM 35% | [9]; at 1.2 µM -12% | [9]; at 3.7 µM -13% | [9]; [16] 3% | [9]; at 11.0 µM -11% | [9]; at 33.0 µM 17% | [9]; at 50.0 µM 53.2% | [9]; at 100.0 µM 65% | [10]; at 1.2 µM 1% | [10]; at 3.7 µM 3% | [10]; at 11.0 µM 14% | [10]; at 33.0 µM 35% | [11]; at 1.2 µM 0% | [11]; at 3.7 µM 3% | [11]; at 11.0 µM 20% | [11]; at 33.0 µM 50% | [12]; at 1.2 µM 43%

Reference: PubChem BioAssay (NCI)
